Values without a mark were called inactive. No rule for the calls is given here.

Sequence of Pantothenate synthetase (Mycobacterium tuberculosis (strain ATCC 25618 / H37Rv)) (P9WIL5 whole entry, looked up): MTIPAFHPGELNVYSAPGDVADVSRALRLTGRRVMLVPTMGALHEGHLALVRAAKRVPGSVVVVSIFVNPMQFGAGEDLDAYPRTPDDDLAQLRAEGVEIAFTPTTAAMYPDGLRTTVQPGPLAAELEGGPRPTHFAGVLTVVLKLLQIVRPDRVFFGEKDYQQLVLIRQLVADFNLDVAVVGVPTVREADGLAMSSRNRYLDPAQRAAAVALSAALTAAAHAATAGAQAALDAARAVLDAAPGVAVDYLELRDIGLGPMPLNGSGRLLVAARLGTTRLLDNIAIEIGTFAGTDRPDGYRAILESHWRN

The assay concerns the target Pantothenate synthetase (Mycobacterium tuberculosis (strain ATCC 25618 / H37Rv)) (UniProt P9WIL5). In words: Recombinant Mtb pantothenate synthetase (PanC) inhibitors, coupled enzyme, confirmatory (AID 375).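 Also: 0% = full reaction with vehicle and 100% = no enzyme background.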 As to conditions: coupled enzyme assay; at 10 µM, active compounds read high.
Take `CCOC(=O)c1ccc(NC(=O)N2CCN(CCc3ccccc3)CC2)cc1`: the inhibition is 0%. As for `COC(=O)CCC(NC(=O)c1cc(-c2ccc3c(c2)OCCO3)oc1C)C(=O)OC` (stereo not given), the inhibition is 0%. With `COc1ccc(-c2nc(C)sc2CC(=O)O)cc1`, the inhibition is 4%. To `Cn1c(NC(=O)c2ccccc2NC(=O)C(C)(C)C)nc2ccccc21` belongs 0%; to `CCCCn1c(NCc2ccccc2O)nc2ccccc21`, 0%; to `O=c1/c(=C/c2ccco2)sc2nc(-c3ccccc3Br)nn12`, 0%. Then `COc1ccc(C(=O)NCCCCCC(=O)O)cc1OC`, with 0%; and `CCCCNC(=O)OCCNC(=O)NC`, with 0%; and `C=CCn1c(SCc2ccc(C#N)cc2)nnc1-c1cccc(Cl)c1`, with 1%. As for `Cc1sc2ncnc(SCC(=O)N3CCCC3)c2c1C`, the inhibition is 0%. Take `CCCN1CC23C=CC(O2)C(C(=O)O)C3C1=O` (stereo not given): the inhibition is 0%.

In the case of `CCOc1ccccc1Nc1nc2ccccc2[nH]1`, the inhibition is 1%. `O=C(O)CC(C(=O)Nc1cccc(C(F)(F)F)c1)C1CCCO1` (stereo not given): the inhibition is 1%. Then `CCCCN(C)C(=O)c1cn(C)c2ccc(S(=O)(=O)N(C)C)cc2c1=O`, with 0%. For the compound `CCOc1ccc(N(CC(=O)NCc2ccco2)S(=O)(=O)c2ccc(OC)c(OC)c2)cc1`, the inhibition was 0%.

Take `CCC1(C)Cc2c(C#N)c(N)n(-c3ccccc3)c(=O)c2CO1` (stereo not given): the inhibition was 0%.

`COC(=O)Nc1nc2c(C)cccc2s1`: the inhibition is 0%. In the case of `Cc1ccc(-c2cn3nc(C)c(C)nc3n2)cc1`, the inhibition is 1%. Consider `COc1ccc(C(=O)N2CCN(C3CCC(c4ccccc4)CC3)CC2)cc1OC` (stereo not given), for which the inhibition was 2%.

Regarding `Cc1ccc(S(=O)(=O)NCCOC(=O)Nc2sc(=S)n(C)c2C)cc1`, the inhibition is 0%. For `CCn1nnnc1SCC(=O)Nc1nc(-c2cccs2)cs1`, the inhibition is 0%. As for `O=C(O)C1CCCCC1C(=O)Nc1ccccn1` (stereo not given), the inhibition was 0%. With `CCSc1nc(-c2ccc(OC)cc2)ccc1C#N`, the inhibition is 1%.

As for `O=C(CSc1nnnn1C1CCCC1)N1CCN(C(=O)c2ccco2)CC1`, the inhibition is 0%. Consider `O=C(O)c1ccc2noc(-c3ccccc3)c2c1`, for which the inhibition was 0%.

Consider `O=c1[nH]c(SCc2cc(=O)n3ccccc3n2)nc2c1CCC2`, for which the inhibition is 4%.

As to `Cn1c(Cc2csc(N)n2)nnc1SCC(=O)NC1CCCCC1`, the inhibition was 4%. Then `CCN(CC)S(=O)(=O)c1ccc(S(=O)(=O)N(Cc2ccccn2)Cc2ccco2)cc1`, with 11%.

On to `O=C(CCn1c(=O)c2sccc2n(CC(=O)NCc2ccco2)c1=O)NCc1ccccc1`, for which the inhibition was 3%.

For the compound `O=C(NCCc1ccccc1)C1CCN(S(=O)(=O)N2CCC3(CC2)OCCO3)CC1`, the inhibition is 4%. As to `CCOC(=O)N1CCN(Cc2nc3c(c(=O)n(C)c(=O)n3C)n2Cc2ccccc2)CC1`, the inhibition is 0%. Regarding `Cc1ccc2[nH]c3c(N4CCOCC4)ncnc3c2c1`, the inhibition is 0%. Take `Cc1nn(-c2ccc(F)cc2)c2sc(C(=O)OCC(=O)N3CCC(C)CC3)cc12`: the inhibition was 0%. With `O=c1c2c(-c3ccccc3)csc2nc2n1CCC2`, the inhibition is 0%. To `CCNC(=O)c1ccc(NS(=O)(=O)c2ccccc2)cc1` belongs 6%; to `Cc1ccccc1Nc1cc2ccccc2c(=O)[nH]1`, 2%.

On to `CN1C(=O)c2oc3ccccc3c(=O)c2C1c1ccccn1` (stereo not given), for which the inhibition is 0%.

On to `CCOC(=O)C1CCCN(Cc2nc(N)nc(Nc3ccccc3)n2)C1` (stereo not given), for which the inhibition is 10%. For `COC(=O)C1=C(C)NC(=O)C1(NC(=O)CN1CCCC1=O)C(F)(F)F` (stereo not given), the inhibition was 5%. To `COCCCNC(=O)CC(NS(=O)(=O)c1ccc(Cl)cc1)c1ccco1` (stereo not given) belongs 0%.

Values taken from PubChem BioAssay.
